# Laboratory results taken from ChEMBL document CHEMBL1961873, “Compounds: GSK PKIS; Assays: Nanosyn kinase panel” (2012).
# Columns and labels:
# [1] = target: T1, Inhibitor of nuclear factor kappa-B kinase subunit epsilon (Homo sapiens) (UniProt Q14164); settings: at 1 µM;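 further: reported values are averaged percent inhibition figures against human IKKε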
# T1 sequence (whole entry): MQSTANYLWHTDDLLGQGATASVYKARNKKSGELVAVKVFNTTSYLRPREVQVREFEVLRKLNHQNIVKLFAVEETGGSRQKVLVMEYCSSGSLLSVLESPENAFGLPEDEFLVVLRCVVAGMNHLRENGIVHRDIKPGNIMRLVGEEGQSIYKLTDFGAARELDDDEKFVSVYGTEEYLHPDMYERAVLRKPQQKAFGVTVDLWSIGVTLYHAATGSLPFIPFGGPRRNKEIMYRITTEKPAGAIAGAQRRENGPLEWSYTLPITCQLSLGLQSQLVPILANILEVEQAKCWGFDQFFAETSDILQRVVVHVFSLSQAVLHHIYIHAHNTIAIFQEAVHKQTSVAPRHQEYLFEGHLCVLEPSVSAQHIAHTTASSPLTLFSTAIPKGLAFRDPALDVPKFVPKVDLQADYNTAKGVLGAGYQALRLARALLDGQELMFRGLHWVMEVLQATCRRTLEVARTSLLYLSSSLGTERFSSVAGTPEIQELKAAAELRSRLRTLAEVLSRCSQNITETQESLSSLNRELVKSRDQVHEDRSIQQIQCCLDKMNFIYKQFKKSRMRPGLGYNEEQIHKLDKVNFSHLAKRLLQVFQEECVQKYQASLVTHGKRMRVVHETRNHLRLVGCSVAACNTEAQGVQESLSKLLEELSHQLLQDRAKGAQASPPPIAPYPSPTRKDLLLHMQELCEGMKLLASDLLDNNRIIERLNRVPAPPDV
# [2] = target: T2, Serine/threonine-protein kinase Nek1 (Homo sapiens) (UniProt Q96PY6); settings: at 0.1 µM
# T2 sequence (whole entry): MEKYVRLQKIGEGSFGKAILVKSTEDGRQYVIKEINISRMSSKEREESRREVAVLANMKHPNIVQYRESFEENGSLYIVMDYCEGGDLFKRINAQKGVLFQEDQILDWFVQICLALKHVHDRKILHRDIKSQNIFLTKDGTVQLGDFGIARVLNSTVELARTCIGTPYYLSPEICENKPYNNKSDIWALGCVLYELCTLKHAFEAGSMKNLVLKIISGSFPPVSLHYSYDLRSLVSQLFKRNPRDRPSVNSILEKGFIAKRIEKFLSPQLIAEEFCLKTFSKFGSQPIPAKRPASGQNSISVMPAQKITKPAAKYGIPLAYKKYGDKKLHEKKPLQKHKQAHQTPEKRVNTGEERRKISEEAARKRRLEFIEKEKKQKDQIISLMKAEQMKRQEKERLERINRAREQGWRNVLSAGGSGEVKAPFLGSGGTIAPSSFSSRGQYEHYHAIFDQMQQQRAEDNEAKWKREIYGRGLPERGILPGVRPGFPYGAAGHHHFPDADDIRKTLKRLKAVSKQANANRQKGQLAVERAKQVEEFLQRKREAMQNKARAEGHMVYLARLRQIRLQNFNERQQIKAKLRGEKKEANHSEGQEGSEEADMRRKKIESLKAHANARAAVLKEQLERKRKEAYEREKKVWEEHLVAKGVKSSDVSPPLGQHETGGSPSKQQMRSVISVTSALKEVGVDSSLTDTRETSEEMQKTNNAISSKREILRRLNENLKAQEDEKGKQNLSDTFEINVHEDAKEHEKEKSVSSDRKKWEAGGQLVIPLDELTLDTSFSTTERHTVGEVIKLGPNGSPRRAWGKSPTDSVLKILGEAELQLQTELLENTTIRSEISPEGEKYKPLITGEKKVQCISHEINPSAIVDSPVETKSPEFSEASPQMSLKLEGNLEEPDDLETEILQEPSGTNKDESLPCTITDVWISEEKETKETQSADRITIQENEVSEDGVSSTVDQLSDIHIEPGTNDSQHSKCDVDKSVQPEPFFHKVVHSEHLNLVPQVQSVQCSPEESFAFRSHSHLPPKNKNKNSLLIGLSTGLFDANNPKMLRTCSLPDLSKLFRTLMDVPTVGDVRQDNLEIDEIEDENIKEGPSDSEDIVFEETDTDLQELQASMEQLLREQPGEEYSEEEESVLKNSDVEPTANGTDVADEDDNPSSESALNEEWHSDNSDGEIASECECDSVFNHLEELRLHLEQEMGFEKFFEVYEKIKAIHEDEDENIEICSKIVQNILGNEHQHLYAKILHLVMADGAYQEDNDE
# [3] = target: T2, Serine/threonine-protein kinase Nek1 (Homo sapiens); settings: at 1 µM
# [4] = target: T3, Serine/threonine-protein kinase Nek2 (Homo sapiens) (UniProt P51955); settings: at 0.1 µM
# T3 sequence (whole entry): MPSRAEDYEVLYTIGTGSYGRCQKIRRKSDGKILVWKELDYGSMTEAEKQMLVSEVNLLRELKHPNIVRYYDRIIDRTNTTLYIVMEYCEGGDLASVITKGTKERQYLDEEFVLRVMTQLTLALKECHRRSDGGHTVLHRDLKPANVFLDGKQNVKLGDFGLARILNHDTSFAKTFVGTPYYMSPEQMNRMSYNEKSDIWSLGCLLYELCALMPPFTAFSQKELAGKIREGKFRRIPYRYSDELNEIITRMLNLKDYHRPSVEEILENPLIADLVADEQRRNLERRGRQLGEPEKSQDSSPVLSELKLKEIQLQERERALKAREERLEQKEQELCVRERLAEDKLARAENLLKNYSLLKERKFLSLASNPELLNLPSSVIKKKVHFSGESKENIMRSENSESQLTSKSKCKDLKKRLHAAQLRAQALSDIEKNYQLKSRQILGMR
# [5] = target: T3, Serine/threonine-protein kinase Nek2 (Homo sapiens); settings: at 1 µM
# [6] = target: Serine/threonine-protein kinase Nek6 (Homo sapiens) (UniProt Q9HC98); settings: at 0.1 µM
# Sequence of Serine/threonine-protein kinase Nek6 (Homo sapiens) (Q9HC98 whole entry): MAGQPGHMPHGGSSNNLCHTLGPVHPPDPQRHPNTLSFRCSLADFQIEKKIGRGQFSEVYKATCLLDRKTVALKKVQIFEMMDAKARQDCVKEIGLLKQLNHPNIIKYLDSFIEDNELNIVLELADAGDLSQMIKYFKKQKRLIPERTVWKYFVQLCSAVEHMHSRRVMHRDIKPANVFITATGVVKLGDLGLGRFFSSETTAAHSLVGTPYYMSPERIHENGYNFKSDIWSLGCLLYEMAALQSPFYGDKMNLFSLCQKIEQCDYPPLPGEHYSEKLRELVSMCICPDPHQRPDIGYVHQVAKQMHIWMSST
# [7] = target: Serine/threonine-protein kinase Nek6 (Homo sapiens) (UniProt Q9HC98); settings: at 1 µM
# [8] = target: Serine/threonine-protein kinase Nek7 (Homo sapiens) (UniProt Q8TDX7); settings: at 1 µM
# Sequence of Serine/threonine-protein kinase Nek7 (Homo sapiens) (Q8TDX7 whole entry, looked up): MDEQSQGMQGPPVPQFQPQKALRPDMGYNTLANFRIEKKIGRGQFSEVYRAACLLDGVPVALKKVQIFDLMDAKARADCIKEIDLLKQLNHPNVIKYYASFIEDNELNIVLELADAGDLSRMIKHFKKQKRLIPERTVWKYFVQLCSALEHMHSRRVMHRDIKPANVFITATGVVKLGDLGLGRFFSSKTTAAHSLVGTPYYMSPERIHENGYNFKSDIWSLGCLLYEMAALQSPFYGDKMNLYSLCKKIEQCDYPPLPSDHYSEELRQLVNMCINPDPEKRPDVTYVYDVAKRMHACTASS
# [9] = target: T4, Serine/threonine-protein kinase Nek9 (Homo sapiens) (UniProt Q8TD19); settings: at 0.1 µM
# T4 sequence (whole entry): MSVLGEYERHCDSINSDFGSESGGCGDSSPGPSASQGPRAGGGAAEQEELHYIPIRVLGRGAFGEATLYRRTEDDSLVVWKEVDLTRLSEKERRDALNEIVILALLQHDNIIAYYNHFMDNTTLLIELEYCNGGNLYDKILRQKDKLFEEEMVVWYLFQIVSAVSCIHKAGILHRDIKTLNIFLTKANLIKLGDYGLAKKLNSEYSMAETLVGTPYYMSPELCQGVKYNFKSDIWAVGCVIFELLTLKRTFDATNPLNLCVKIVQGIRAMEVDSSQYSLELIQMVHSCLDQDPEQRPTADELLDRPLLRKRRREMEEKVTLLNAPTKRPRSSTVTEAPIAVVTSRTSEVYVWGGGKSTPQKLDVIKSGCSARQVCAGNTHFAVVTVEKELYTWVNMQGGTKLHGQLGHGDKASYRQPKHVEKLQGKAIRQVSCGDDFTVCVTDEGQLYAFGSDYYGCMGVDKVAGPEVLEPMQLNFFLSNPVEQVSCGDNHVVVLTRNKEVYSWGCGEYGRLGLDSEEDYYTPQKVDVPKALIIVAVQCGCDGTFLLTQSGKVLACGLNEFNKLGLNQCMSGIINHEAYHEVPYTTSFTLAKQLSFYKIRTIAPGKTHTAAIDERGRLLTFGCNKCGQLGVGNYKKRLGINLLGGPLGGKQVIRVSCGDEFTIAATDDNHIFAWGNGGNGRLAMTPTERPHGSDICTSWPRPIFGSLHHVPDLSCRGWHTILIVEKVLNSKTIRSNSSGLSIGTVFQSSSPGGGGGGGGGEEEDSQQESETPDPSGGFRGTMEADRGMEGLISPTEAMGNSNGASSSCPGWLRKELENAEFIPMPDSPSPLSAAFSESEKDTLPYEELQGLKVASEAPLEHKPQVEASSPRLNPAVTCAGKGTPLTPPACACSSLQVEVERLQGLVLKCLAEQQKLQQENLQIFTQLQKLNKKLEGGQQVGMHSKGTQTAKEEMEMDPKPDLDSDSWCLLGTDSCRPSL
# [10] = target: T4, Serine/threonine-protein kinase Nek9 (Homo sapiens); settings: at 1 µM
# [11] = target: Serine/threonine-protein kinase PLK1 (Homo sapiens) (UniProt P53350); settings: at 0.1 µM
# Sequence of Serine/threonine-protein kinase PLK1 (Homo sapiens) (P53350 whole entry): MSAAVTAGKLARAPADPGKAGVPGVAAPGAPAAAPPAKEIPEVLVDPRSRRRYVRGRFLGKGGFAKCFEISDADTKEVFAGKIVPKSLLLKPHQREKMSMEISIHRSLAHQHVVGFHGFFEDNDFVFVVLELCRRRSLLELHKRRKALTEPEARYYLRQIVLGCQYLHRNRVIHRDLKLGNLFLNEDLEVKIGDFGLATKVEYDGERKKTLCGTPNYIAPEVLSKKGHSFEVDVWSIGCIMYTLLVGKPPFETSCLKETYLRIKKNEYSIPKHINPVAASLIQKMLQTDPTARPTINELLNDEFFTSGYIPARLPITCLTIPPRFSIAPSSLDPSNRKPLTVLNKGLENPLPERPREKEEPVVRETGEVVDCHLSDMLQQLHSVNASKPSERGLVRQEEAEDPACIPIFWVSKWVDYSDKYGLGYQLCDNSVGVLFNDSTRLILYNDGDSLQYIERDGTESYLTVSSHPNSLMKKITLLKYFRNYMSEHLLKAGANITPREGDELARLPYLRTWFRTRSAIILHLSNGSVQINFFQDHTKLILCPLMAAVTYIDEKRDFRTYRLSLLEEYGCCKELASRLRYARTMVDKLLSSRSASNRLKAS
# [12] = target: Serine/threonine-protein kinase PLK1 (Homo sapiens) (UniProt P53350); settings: at 1 µM
# [13] = target: T5, Dual specificity protein kinase TTK (Homo sapiens) (UniProt P33981); settings: at 0.1 µM
# T5 sequence (whole entry): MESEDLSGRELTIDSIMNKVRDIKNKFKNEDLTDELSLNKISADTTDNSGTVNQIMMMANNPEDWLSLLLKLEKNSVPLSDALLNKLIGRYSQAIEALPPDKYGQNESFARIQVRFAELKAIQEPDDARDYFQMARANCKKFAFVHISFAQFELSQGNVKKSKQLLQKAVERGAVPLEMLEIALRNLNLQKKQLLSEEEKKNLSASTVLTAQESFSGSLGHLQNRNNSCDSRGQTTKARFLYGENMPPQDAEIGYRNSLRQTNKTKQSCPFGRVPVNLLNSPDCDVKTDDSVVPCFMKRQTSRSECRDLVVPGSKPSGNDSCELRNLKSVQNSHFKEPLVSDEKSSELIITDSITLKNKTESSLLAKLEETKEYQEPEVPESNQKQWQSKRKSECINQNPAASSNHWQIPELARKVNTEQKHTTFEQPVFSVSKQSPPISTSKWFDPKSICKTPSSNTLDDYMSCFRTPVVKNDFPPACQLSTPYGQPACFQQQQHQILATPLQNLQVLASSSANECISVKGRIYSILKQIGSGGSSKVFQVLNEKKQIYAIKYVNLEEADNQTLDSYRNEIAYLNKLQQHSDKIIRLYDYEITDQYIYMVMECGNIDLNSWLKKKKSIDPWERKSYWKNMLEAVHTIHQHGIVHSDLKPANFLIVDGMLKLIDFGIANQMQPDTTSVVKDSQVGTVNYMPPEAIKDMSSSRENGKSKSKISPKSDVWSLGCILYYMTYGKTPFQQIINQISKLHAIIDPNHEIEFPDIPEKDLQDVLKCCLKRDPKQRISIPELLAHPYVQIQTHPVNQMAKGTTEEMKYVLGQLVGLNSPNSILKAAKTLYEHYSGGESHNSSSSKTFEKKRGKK
# [14] = system: T6, Receptor-type tyrosine-protein kinase FLT3 (Homo sapiens), P36888 [D835Y]; settings: at 1 µM
# T6 sequence (whole entry): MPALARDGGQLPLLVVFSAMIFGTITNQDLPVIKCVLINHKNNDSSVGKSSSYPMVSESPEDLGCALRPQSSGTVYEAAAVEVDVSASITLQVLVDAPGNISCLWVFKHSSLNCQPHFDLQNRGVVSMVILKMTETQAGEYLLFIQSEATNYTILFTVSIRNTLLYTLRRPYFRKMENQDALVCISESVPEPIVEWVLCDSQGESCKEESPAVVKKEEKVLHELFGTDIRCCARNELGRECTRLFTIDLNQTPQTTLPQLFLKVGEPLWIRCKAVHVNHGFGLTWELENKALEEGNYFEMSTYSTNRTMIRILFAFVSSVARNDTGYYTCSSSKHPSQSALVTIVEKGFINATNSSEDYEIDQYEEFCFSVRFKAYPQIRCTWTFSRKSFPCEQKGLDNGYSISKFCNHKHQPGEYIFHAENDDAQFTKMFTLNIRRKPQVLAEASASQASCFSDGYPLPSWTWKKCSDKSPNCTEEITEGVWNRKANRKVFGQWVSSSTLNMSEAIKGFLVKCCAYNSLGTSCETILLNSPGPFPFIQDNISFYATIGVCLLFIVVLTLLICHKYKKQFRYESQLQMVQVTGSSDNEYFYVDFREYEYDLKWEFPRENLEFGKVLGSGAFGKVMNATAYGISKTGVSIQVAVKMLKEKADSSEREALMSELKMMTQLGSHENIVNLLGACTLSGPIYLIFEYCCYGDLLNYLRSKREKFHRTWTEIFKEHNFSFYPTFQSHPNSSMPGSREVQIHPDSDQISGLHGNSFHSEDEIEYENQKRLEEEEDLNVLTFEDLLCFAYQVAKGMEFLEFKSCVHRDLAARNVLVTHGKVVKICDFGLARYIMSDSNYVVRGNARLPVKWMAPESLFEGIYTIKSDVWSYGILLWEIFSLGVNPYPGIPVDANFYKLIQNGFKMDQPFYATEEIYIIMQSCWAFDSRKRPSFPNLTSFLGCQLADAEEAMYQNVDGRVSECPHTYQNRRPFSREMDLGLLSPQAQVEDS
# [15] = target: Vascular endothelial growth factor receptor 3 (Homo sapiens) (UniProt P35916); settings: at 0.1 µM
# Sequence of Vascular endothelial growth factor receptor 3 (Homo sapiens) (P35916 whole entry): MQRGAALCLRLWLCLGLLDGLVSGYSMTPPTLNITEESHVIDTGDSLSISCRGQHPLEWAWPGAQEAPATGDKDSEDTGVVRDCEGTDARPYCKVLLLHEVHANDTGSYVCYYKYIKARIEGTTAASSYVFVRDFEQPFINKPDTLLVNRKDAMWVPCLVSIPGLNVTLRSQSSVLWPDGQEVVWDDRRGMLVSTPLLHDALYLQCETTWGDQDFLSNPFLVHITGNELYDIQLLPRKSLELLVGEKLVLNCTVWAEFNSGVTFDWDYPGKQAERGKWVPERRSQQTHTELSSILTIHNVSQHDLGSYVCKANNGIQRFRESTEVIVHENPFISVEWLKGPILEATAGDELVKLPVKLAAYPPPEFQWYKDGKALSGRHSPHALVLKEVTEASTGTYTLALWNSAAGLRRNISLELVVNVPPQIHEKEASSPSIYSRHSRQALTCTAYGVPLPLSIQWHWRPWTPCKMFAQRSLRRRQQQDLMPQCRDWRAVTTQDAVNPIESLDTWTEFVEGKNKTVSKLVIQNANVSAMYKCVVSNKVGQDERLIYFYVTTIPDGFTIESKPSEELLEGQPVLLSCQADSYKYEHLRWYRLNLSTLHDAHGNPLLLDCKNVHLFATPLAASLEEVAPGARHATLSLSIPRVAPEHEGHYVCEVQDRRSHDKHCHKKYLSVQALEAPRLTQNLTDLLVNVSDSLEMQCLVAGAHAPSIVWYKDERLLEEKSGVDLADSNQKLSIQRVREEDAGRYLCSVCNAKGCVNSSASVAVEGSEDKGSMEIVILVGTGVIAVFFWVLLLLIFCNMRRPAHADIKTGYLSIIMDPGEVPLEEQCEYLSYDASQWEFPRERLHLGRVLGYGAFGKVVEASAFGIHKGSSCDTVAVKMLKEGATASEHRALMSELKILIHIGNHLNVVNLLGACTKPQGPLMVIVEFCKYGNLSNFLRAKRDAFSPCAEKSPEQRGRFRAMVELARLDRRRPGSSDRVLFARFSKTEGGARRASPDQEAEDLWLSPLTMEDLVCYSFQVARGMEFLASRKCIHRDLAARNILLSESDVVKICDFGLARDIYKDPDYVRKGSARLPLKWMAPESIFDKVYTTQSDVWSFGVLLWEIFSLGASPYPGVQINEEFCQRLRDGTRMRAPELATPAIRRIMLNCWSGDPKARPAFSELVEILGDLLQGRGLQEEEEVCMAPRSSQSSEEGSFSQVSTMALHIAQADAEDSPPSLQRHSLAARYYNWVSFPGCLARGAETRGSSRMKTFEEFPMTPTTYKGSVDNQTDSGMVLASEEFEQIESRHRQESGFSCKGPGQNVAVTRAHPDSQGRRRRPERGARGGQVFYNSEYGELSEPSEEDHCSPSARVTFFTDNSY
# [16] = target: Vascular endothelial growth factor receptor 3 (Homo sapiens) (UniProt P35916); settings: at 1 µM
# [17] = target: Macrophage colony-stimulating factor 1 receptor (Homo sapiens) (UniProt P07333); settings: at 0.1 µM
# Sequence of Macrophage colony-stimulating factor 1 receptor (Homo sapiens) (P07333 whole entry): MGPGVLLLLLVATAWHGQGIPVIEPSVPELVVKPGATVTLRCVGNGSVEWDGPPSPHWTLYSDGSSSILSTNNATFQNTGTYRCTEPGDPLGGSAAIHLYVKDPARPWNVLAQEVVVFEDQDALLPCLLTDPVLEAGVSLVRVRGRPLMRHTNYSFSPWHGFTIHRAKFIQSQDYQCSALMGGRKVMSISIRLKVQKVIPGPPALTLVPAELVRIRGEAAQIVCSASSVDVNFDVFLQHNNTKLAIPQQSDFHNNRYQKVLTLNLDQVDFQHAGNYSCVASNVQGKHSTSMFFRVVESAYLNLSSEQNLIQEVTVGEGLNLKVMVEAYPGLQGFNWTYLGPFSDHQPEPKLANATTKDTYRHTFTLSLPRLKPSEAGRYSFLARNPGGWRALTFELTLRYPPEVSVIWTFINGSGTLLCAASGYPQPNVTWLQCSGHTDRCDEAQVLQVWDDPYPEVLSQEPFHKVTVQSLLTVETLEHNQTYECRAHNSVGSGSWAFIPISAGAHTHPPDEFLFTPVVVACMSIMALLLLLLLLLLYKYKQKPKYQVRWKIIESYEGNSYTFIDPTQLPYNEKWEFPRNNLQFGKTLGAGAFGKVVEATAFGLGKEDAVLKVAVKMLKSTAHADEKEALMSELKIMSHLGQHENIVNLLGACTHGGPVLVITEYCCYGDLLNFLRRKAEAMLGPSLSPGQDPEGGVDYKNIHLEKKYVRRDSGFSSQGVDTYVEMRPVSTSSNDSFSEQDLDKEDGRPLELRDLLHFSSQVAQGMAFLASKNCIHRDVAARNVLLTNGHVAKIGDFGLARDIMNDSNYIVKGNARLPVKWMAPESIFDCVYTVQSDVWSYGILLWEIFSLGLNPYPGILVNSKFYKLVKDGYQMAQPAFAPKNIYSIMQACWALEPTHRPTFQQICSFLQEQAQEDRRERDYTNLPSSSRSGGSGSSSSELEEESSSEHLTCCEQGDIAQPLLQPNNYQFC
# [18] = target: Macrophage colony-stimulating factor 1 receptor (Homo sapiens) (UniProt P07333); settings: at 1 µM
# [19] = target: Tyrosine-protein kinase Fyn (Homo sapiens) (UniProt P06241); settings: at 0.1 µM
# Sequence of Tyrosine-protein kinase Fyn (Homo sapiens) (P06241 2-537 limits assumed): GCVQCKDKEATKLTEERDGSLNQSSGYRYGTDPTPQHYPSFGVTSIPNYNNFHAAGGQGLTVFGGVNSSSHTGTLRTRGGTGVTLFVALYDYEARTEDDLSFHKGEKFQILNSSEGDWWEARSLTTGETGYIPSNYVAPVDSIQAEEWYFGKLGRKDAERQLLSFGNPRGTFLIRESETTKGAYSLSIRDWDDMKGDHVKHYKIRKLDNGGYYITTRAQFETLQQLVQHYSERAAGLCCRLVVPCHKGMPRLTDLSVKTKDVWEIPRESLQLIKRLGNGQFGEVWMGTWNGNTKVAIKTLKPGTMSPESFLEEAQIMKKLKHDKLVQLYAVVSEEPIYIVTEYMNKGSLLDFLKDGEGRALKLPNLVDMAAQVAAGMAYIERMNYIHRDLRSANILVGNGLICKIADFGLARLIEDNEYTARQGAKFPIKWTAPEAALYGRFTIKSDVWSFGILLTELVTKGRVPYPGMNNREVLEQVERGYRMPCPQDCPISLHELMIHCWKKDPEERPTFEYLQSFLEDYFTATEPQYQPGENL
# [20] = target: Serine/threonine-protein kinase Nek7 (Homo sapiens) (UniProt Q8TDX7); settings: at 0.1 µM
Compound,inhibition [1] [%],inhibition [2] [%],inhibition [3] [%],inhibition [4] [%],inhibition [5] [%],inhibition [6] [%],inhibition [7] [%],inhibition [8] [%],inhibition [9] [%],inhibition [10] [%],inhibition [11] [%],inhibition [12] [%],inhibition [13] [%],inhibition [14] [%],inhibition [15] [%],inhibition [16] [%],inhibition [17] [%],inhibition [18] [%],inhibition [19] [%],inhibition [20] [%]
Cc1cc(-c2ccco2)cc(C)c1/C=C/c1cncc(-c2nn[nH]n2)c1,3.83,1.34,1.67,1.03,1.44,0.53,-0.1,0.89,3.25,1.42,1.22,0.57,4.5,-2.85,1.37,2.25,-0.94,2.32,1.3,
COc1cccc(COc2cc(-n3cnc4ccccc43)sc2C(N)=O)c1,-7.06,0.41,4.13,8.56,1.43,1.63,-0.37,0.66,0.4,8.39,66.5,92.2,3.72,-4.13,-2.19,4.75,-8.31,-1.4,0,0.3
CCn1c(-c2nonc2N)nc2c(C#CCN)ncc(OCCCN)c21,2.04,-2.66,-3.17,-4.61,-4.57,-0.99,-1.85,-9.67,,-9.04,-5.66,-6.34,-4.74,7.13,-2.4,1.59,-1.23,0.9,0.54,-5.43
